In general, Inhibition refers to the relative decrease from the control value, in per cent.

Our source for the Inhibition values is ChEMBL document CHEMBL4513135, “CO-ADD screening of IQOG CSIS (Spain) compounds”.

Where “and” joins values, the source holds several entries; their conditions need not be identical. Equal entries are not always repeated. Results with a measured potency or affinity are listed apart.

The test system of one assay is Staphylococcus aureus. Conditions: Concentration 32 ug.mL-1, ASSAY_TEST Inhibition of Bacterial Growth, detection method Absorption (OD600), MEDIA CAMHB, plate type 384well, NBS, CORNING #3640, time 18 hr.
Another assay concerns Escherichia coli. The note with it: Concentration 32 ug.mL-1, ASSAY_TEST Inhibition of Bacterial Growth, detection method Absorption (OD600), MEDIA CAMHB, plate type 384well, NBS, CORNING #3640, time 18 hr.

As to `N#CC1=C(N)Oc2ccc3ccccc3c2C1c1ccccc1` (stereo unspecified), the Inhibition in the assay on Staphylococcus aureus was 40.09%; in the assay with Escherichia coli, -6.38%.

For `Cc1nc2c3cnn(-c4ccccc4)c3ncn2n1`, the Inhibition in the assay on Staphylococcus aureus stood at 15.5%; in the assay with Escherichia coli it was 11.4%.

As for `CN(C)c1cccc(C(=O)c2cccc(N(C)C)c2)c1`, the Inhibition in the assay with Staphylococcus aureus turned out to be 23.31%; in the assay on Escherichia coli, 7.89%.

On to `COc1ccccc1C1C(C#N)=C(N)Oc2c1ccc1ccccc21` (stereo unspecified), for which the Inhibition is recorded as 19.36% in the assay with Staphylococcus aureus and -9.01% in the assay with Escherichia coli.

For `N#Cc1c(N)nc(NCc2ccccc2)c(C#N)c1-c1ccccc1`, the Inhibition with Staphylococcus aureus is listed as -2.03%; with Escherichia coli, -5.8%.

Take `COc1ccc2cc(C3C(C(C)=O)=C(C)Oc4nc5c(c(N)c43)CCC5)c(Cl)nc2c1` (stereo unspecified): the Inhibition with Staphylococcus aureus came out at 7.35%; in the assay on Escherichia coli, 4.4%.

Consider `COc1cc(C2c3c(nc4c(c3N)CCC4)Oc3ccc4ccccc4c32)ccc1O` (stereo unspecified), for which the Inhibition with Staphylococcus aureus is 11.79%; with Escherichia coli, 11.06%.

Turning to `COc1cccc(-c2c(C#N)c(=O)oc3c2ccc2ccccc23)c1`, the Inhibition is recorded as 13.24% in the assay on Staphylococcus aureus and 14.42% with Escherichia coli.

Take `N#Cc1c(Cl)nc(Cl)c(C#N)c1-c1ccccc1`: the Inhibition in the assay with Staphylococcus aureus is given as 37.97%; in the assay with Escherichia coli it was -3.96%.

As for `C#CCN(C)Cc1cc2cc(OC)ccc2n1C`, the Inhibition in the assay on Staphylococcus aureus is reported as 33.86%; with Escherichia coli it was -8.2%.

As for `C#CCNC.O=C(O)C(=O)O`, the Inhibition in the assay on Staphylococcus aureus is reported as 24.36%; with Escherichia coli, 23.06%.

For the molecule `CCOC(=O)C1=C(C)OC(N)=C(C#N)C1c1ccc(OC)c(OC)c1` (stereo unspecified), the Inhibition with Staphylococcus aureus is 21.72%; in the assay on Escherichia coli, -10.4%.

For `N#Cc1c(Cl)nc(N2CCCCC2)c(C#N)c1-c1ccccc1`, the results for the Inhibition in the assay on Staphylococcus aureus and in the assay on Escherichia coli were -12.16% and 17.72%, respectively.

On to `C#CCN(C)Cc1cc2cc(OCOc3ccc4c(c3)cc(CN(C)CC#C)n4C)ccc2n1C`, for which the values for the Inhibition with Staphylococcus aureus and with Escherichia coli were 15.95% and -10.88%, respectively.

As to `CN(Cc1cn(Cc2ccccc2)nn1)Cc1cc2cc(OCCCC3CCN(Cc4ccccc4)CC3)ccc2n1C`, the Inhibition is listed as 10.05% in the assay with Staphylococcus aureus and -17.67% with Escherichia coli.

For `COC(=O)C(=Cc1ccccc1)NC(=O)c1ccccc1`, the results for the Inhibition in the assay on Staphylococcus aureus and in the assay on Escherichia coli were 11.82% and 6.08%, respectively.

On to `COc1ccccc1C1c2ccc3ccccc3c2OC(=NBr)C1(Br)C#N` (stereo unspecified), for which the Inhibition was 25.54% in the assay on Staphylococcus aureus and -9.86% in the assay on Escherichia coli.

With `Cc1ccc(S(=O)(=O)N[C@H]2CC[C@H](O)CC2)cc1`, the Inhibition in the assay on Staphylococcus aureus is 22.82%; in the assay on Escherichia coli, -6.91%.

In the case of `Nc1c2c(nc3c1C(c1ccc([N+](=O)[O-])cc1)c1c(ccc4ccccc14)O3)CCCC2` (stereo unspecified), the Inhibition in the assay with Staphylococcus aureus is on record as 18.24%; in the assay with Escherichia coli, 7.89%.

`COc1ccc(C2c3ccc4ccccc4c3Oc3nc4c(c(N)c32)CCCC4)c(OC)c1` (stereo unspecified): the Inhibition with Staphylococcus aureus is reported as -6.11%; in the assay with Escherichia coli, -4.44%.

As to `Cc1nc(Nc2ccccc2)c2c(C)nn(-c3ccccc3)c2n1`, the Inhibition in the assay on Staphylococcus aureus was found to be 15.21%; in the assay with Escherichia coli, 8.02%.

For the molecule `COc1nc2ccccc2cc1C=O`, the Inhibition in the assay with Staphylococcus aureus is 17.37%; in the assay on Escherichia coli, 18.39%.

As for `O=C(Cc1c[nH]c2ccccc12)NNCCc1ccccc1`, the Inhibition with Staphylococcus aureus is 4.22%; with Escherichia coli, 5.19%.

For `CC#CCN(C)Cc1cc2cc(OCc3ccccc3)ccc2n1C.O=C(O)C(=O)O`, the Inhibition in the assay on Staphylococcus aureus turned out to be 7.01%; in the assay on Escherichia coli, 5.45%.

Turning to `N#Cc1cc(C#N)c(N2CCCC2)nc1N`, the Inhibition in the assay with Staphylococcus aureus was 51.19%; in the assay with Escherichia coli it was -9.12%.

As to `CCOC(N)=CC#N`, the Inhibition in the assay with Staphylococcus aureus is -2.54%; with Escherichia coli, 11.63%.

Take `CC(=O)Nc1nn(C)c2nc3nc4c(c(N)c3cc12)CCCC4`: the Inhibition is 26.15% and 21.32% with Staphylococcus aureus (32 ug/mL); -7.37% and -4.67% in the assay with Escherichia coli (32 ug/mL).

As to `CN(C)c1nc(N)c(C#N)c(-c2ccccc2)c1C#N`, the Inhibition with Staphylococcus aureus stood at 7.52%; in the assay on Escherichia coli it was 0.57%.

As for `CC(=O)Oc1ccc(C=C2N=C(C)OC2=O)cc1`, the Inhibition is given as 8.81% with Staphylococcus aureus and 9.02% with Escherichia coli.

As to `O=C(Cc1c[nH]c2ccccc12)NN=C1CCCCCC1`, the Inhibition in the assay on Staphylococcus aureus was 10.21%; in the assay with Escherichia coli, 6.07%.

As for `CCOC(=O)c1cc2cc(OC)ccc2n1C`, the Inhibition is listed as -7.5% with Staphylococcus aureus and -9.48% in the assay on Escherichia coli.

As to `N#CC1=C(Cl)Oc2ccc3ccccc3c2C1c1ccccc1` (stereo unspecified), the Inhibition in the assay with Staphylococcus aureus stood at 24.96%; with Escherichia coli, 12.43%.

Regarding `CCCC(=O)NCc1c(-c2ccc(Cl)cc2)nc2ccccn12`, the Inhibition in the assay on Staphylococcus aureus amounted to 11.89%; in the assay on Escherichia coli, 8.99%.

As to `CC(=O)n1cc(/C=C2\N=C(c3ccccc3)OC2=O)c2ccccc21`, the Inhibition in the assay with Staphylococcus aureus amounted to 15.78%; in the assay on Escherichia coli, 15.77%.

`Cn1ccnc1C1c2c(nc3c(c2N)CCC3)Oc2ccc3ccccc3c21` (stereo unspecified): the Inhibition in the assay with Staphylococcus aureus is 25.1%; with Escherichia coli, -9.44%.

For `N#Cc1cc(C#N)c(N2CCCC2)nc1N1CCCC1`, the Inhibition was found to be 17.61% with Staphylococcus aureus and 8.77% in the assay on Escherichia coli.

On to `COc1ccc(/C=C2/N=C(c3ccccc3)OC2=O)cc1OC`, for which the Inhibition is recorded as -19.31% in the assay on Staphylococcus aureus and -9.68% with Escherichia coli.

As to `N#Cc1c(Cl)nc(NC2CCN(Cc3ccccc3)CC2)c(C#N)c1-c1ccccc1`, the Inhibition is listed as -0.92% in the assay with Staphylococcus aureus and -18.84% with Escherichia coli.
